# According to article PMC7862700, “An all-to-all approach to the identification of sequence-specific readers for epigenetic DNA modifications on cytosine”:
# Columns and labels:
# Assay in all cases: DAPPL (digital affinity profiling via proximity ligation, sequencing); 10 mM Tris-HCl pH 7.5, 50 mM NaCl, 1 mM DTT, 4% glycerol, room temperature, 30 min; GST-TFs on glutathione beads, 16-mer random dsDNA library, 0.1% formaldehyde crosslink after washing; high values mean tight binding
# [1] = target: T1, FEV (Homo sapiens, UniProt Q99581 1-238); settings: protein: recombinant; tags: N-terminal GST; dsDNA, one strand shown
# T1 sequence: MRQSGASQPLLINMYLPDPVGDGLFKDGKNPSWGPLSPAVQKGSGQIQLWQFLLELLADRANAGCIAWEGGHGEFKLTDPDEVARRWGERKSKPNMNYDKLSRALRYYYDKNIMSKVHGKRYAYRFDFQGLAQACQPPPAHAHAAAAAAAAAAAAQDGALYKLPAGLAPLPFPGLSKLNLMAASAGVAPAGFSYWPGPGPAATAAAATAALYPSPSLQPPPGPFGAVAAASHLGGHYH
# Summary of the method: (§1)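 In yeast, human transcription factors were expressed with a GST fusion, then pulled down on glutathione beads and given DNA barcodes. Pooled with a tag-only sample, they were exposed to 200 nmole of a 16-mer random double-stranded DNA library (Tris/NaCl/DTT/glycerol buffer, room temperature, 30 min), washed, crosslinked with 0.1% formaldehyde, proximity-ligated using BsaI/T4 ligase for 1 h at 37 °C, PCR-amplified and read on an Illumina NextSeq500. Each hexamer's frequency of reads for a factor, divided by the matching frequency for the tag-only sample, gives the binding signal.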
# [2] = target: ETV5 (Homo sapiens, UniProt P41161 1-510); settings: protein: recombinant; tags: N-terminal GST; dsDNA, one strand shown
# Chain of ETV5 (P41161 whole entry): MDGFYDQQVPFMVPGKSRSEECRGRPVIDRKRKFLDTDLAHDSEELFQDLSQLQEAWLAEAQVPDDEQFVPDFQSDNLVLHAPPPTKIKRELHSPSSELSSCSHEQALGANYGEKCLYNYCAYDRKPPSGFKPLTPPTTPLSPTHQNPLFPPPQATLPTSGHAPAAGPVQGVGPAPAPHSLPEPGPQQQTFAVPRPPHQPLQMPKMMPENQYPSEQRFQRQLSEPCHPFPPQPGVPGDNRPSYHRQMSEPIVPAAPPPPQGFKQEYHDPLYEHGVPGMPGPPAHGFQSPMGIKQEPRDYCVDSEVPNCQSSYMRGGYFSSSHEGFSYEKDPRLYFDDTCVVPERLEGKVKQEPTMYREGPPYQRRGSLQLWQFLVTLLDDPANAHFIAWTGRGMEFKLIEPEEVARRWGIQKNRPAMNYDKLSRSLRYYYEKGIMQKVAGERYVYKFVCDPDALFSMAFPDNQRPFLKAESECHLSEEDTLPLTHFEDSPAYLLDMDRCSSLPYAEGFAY
# Summary of the method: as §1
# [3] = target: HSF1 (Homo sapiens, UniProt Q00613 1-529); settings: protein: recombinant; tags: N-terminal GST; chain copies: 3; dsDNA, one strand shown
# Chain of HSF1 (Q00613 whole entry): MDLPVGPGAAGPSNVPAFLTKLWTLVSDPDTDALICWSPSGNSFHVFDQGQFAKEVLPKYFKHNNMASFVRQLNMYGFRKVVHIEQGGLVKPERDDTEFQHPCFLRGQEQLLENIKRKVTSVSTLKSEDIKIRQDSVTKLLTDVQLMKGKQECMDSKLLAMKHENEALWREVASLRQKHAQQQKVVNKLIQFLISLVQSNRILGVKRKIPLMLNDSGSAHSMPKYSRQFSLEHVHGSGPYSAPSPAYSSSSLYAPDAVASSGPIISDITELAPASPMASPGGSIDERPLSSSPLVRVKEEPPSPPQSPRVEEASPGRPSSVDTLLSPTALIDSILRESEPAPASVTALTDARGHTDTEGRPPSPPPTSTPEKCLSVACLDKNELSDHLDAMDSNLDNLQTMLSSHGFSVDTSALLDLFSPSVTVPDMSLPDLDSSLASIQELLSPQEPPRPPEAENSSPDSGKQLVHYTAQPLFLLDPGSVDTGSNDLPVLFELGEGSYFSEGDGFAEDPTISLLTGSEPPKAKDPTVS
# Summary of the method: as §1
# [4] = target: T2, SPIC (Homo sapiens, UniProt Q8N5J4 1-248); settings: protein: recombinant; tags: N-terminal GST; dsDNA, one strand shown
# T2 sequence: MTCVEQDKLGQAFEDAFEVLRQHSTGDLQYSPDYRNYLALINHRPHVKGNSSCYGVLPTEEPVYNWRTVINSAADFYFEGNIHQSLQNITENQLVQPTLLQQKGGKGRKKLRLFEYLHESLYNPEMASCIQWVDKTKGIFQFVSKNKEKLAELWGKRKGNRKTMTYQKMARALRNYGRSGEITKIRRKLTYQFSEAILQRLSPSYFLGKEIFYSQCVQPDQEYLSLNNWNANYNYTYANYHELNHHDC
# Summary of the method: as §1
# [5] = target: ELF4 (Homo sapiens, UniProt Q99607 1-663); settings: protein: recombinant; tags: N-terminal GST; dsDNA, one strand shown
# Chain of ELF4 (Q99607 whole entry): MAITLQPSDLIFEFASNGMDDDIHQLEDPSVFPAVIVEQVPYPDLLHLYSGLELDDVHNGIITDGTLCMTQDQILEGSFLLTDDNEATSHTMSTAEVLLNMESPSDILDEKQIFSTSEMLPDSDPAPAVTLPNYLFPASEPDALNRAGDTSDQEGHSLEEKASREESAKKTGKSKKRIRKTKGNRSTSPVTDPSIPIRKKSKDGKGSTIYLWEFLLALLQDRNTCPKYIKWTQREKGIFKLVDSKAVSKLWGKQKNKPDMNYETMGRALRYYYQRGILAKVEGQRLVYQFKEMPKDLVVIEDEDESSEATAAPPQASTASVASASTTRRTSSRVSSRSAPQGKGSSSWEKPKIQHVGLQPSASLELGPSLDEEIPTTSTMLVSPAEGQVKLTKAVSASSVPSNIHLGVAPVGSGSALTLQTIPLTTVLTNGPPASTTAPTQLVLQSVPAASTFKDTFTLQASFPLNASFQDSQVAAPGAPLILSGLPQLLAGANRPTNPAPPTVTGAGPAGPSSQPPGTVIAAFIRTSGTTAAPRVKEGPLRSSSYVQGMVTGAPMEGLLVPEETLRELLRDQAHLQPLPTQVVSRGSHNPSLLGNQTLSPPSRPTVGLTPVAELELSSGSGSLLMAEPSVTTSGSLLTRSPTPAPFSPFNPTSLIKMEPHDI
# Summary of the method: as §1
# [6] = target: T3, ELK4 (Homo sapiens, UniProt P28324-2 1-405); settings: protein: recombinant; tags: N-terminal GST; dsDNA, one strand shown
# T3 sequence: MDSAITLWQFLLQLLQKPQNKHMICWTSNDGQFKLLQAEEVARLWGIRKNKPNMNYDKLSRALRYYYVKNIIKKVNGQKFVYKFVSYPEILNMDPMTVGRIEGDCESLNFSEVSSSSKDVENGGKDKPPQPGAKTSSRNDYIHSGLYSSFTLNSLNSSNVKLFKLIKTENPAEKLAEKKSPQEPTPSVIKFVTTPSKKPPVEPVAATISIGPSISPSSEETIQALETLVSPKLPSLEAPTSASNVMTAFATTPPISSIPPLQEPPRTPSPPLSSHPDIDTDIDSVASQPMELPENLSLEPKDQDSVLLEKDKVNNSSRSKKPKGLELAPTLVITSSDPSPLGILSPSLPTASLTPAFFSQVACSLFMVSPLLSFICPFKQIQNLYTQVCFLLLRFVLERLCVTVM
# Summary of the method: as §1
# [7] = target: T4, ETV2 (Homo sapiens, UniProt O00321 1-342); settings: protein: recombinant; tags: N-terminal GST; dsDNA, one strand shown
# T4 sequence: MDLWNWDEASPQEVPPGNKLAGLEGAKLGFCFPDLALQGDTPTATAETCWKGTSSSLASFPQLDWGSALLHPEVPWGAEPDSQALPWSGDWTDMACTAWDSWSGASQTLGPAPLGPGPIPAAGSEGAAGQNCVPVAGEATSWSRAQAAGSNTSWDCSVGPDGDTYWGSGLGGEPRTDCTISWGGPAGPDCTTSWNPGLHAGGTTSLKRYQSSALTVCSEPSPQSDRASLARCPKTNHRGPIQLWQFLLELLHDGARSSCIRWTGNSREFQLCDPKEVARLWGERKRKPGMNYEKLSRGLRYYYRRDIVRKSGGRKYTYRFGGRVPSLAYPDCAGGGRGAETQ
# Summary of the method: as §1
# [8] = target: T5, ELF3 (Homo sapiens, UniProt P78545 1-371); settings: protein: recombinant; tags: N-terminal GST; dsDNA, one strand shown
# T5 sequence: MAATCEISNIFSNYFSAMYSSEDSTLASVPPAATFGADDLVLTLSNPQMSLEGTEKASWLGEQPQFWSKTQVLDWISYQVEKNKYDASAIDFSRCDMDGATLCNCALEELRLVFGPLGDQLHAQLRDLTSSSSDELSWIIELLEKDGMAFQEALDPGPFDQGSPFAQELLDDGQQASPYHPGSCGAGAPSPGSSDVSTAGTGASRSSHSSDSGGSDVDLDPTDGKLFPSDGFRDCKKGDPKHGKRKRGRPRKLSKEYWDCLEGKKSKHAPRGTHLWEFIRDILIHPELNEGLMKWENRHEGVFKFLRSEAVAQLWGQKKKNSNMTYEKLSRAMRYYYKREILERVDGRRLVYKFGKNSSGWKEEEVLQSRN
# Summary of the method: as §1
# [9] = target: CRX (Homo sapiens, UniProt O43186 1-299); settings: protein: recombinant; tags: N-terminal GST; dsDNA, one strand shown
# Chain of CRX (O43186 whole entry): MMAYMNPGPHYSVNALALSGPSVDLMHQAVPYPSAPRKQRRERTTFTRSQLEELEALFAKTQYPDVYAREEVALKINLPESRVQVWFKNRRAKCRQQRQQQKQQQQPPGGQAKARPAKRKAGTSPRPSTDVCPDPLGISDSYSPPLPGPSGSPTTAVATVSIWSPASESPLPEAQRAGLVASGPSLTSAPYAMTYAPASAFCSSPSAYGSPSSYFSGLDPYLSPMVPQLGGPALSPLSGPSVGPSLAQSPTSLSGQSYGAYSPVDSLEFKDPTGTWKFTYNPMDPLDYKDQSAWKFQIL
# Summary of the method: as §1
# [10] = target: ETV1 (Homo sapiens, UniProt P50549 1-477); settings: protein: recombinant; tags: N-terminal GST; dsDNA, one strand shown
# Chain of ETV1 (P50549 whole entry): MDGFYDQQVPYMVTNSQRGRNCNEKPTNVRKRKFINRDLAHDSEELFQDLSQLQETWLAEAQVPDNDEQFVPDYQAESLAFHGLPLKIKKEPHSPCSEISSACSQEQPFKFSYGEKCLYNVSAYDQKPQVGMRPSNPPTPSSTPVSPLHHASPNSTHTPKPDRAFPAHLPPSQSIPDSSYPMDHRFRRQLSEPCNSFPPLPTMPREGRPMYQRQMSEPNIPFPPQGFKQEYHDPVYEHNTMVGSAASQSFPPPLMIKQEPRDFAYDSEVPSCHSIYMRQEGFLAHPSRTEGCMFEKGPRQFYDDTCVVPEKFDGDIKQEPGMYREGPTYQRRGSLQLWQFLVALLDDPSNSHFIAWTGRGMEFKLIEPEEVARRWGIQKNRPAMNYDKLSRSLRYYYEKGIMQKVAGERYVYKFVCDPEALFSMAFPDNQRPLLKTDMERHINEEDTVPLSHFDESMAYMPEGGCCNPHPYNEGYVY
# Summary of the method: as §1
# [11] = target: T6, ERF (Homo sapiens, UniProt P50548 1-548); settings: protein: recombinant; tags: N-terminal GST; dsDNA, one strand shown
# T6 sequence: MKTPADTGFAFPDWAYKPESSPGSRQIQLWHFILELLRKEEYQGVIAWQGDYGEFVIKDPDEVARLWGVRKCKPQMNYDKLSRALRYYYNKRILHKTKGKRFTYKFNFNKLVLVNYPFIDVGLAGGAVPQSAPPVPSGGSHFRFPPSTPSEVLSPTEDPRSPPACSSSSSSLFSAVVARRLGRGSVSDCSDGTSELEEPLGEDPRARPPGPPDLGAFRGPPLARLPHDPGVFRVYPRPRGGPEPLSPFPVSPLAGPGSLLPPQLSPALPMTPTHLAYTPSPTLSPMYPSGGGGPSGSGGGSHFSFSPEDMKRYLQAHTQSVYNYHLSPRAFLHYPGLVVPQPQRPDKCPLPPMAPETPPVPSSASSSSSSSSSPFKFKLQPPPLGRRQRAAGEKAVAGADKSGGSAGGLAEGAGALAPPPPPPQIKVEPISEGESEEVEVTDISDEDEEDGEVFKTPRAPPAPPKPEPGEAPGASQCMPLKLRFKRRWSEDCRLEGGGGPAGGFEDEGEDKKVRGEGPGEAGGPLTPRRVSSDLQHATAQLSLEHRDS
# Summary of the method: as §1
# [12] = target: T7, ETV3L (Homo sapiens, UniProt Q6ZN32 1-361); settings: protein: recombinant; tags: N-terminal GST; dsDNA, one strand shown
# T7 sequence: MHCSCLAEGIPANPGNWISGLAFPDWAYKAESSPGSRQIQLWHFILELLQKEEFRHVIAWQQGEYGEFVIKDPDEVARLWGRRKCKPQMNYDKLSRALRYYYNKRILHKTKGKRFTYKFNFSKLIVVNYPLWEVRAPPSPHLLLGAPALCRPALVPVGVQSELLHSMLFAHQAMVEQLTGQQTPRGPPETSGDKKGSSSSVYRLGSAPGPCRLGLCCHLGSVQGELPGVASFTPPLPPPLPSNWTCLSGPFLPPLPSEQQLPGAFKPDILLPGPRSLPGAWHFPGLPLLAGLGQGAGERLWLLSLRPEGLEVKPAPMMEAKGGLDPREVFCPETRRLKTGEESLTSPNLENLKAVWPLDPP
# Summary of the method: as §1
# [13] = target: T8, ETS2 (Homo sapiens, UniProt P15036 1-469); settings: protein: recombinant; tags: N-terminal GST; dsDNA, one strand shown
# T8 sequence: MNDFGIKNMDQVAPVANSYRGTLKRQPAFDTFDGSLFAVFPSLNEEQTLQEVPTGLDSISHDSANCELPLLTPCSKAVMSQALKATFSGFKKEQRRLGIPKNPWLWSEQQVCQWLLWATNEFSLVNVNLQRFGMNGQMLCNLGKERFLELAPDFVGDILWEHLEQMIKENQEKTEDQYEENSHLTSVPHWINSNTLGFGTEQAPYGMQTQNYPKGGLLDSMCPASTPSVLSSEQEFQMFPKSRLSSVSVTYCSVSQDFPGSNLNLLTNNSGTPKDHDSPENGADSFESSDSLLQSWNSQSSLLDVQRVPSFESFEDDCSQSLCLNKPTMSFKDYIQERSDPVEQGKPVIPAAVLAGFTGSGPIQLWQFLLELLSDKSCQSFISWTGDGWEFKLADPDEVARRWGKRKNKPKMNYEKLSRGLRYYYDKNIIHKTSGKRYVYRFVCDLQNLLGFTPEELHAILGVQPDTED
# Summary of the method: as §1
# [14] = target: T9, SPDEF (Homo sapiens, UniProt O95238 1-335); settings: protein: recombinant; tags: N-terminal GST; dsDNA, one strand shown
# T9 sequence: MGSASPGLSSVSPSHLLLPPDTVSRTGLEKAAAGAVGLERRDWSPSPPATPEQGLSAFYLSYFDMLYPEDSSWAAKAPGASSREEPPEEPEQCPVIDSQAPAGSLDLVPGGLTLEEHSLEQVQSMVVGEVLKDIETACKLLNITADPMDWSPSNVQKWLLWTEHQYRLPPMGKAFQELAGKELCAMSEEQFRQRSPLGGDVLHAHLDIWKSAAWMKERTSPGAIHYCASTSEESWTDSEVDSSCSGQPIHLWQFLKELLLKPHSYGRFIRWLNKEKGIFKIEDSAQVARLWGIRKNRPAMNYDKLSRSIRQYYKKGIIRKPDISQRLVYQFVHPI
# Summary of the method: as §1
# [15] = target: T10, ETV7 (Homo sapiens, UniProt Q9Y603 1-341); settings: protein: recombinant; tags: N-terminal GST; dsDNA, one strand shown
# T10 sequence: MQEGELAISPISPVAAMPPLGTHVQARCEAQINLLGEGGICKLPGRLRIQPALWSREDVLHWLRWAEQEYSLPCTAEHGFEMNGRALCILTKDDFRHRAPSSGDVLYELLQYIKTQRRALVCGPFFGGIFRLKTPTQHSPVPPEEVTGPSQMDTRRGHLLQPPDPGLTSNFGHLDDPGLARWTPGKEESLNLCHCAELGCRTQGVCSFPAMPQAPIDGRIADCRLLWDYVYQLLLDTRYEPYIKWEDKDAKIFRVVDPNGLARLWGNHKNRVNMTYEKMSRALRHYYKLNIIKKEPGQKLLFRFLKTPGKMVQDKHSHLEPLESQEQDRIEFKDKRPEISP
# Summary of the method: as §1
# [16] = target: T11, ELF5 (Homo sapiens, UniProt Q9UKW6-2 1-255); settings: protein: recombinant; tags: N-terminal GST; dsDNA, one strand shown
# T11 sequence: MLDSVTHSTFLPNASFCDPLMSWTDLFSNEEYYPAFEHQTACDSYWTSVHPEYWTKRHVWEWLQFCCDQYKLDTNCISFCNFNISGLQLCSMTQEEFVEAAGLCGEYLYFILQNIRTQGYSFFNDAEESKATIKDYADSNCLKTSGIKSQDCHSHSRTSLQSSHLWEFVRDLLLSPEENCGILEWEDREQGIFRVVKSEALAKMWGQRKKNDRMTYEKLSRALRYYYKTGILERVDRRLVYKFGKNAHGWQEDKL
# Summary of the method: as §1
# [17] = target: T12, ETV3 (Homo sapiens, UniProt P41162-2 1-143); settings: protein: recombinant; tags: N-terminal GST; dsDNA, one strand shown
# T12 sequence: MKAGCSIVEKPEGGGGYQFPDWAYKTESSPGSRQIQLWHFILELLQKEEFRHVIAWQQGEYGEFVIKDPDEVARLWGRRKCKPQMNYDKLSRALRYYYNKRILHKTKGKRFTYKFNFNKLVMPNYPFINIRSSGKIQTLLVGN
# Summary of the method: as §1
# [18] = target: ETV6 (Homo sapiens, UniProt P41212 1-452); settings: protein: recombinant; tags: N-terminal GST; dsDNA, one strand shown
# Chain of ETV6 (P41212 whole entry): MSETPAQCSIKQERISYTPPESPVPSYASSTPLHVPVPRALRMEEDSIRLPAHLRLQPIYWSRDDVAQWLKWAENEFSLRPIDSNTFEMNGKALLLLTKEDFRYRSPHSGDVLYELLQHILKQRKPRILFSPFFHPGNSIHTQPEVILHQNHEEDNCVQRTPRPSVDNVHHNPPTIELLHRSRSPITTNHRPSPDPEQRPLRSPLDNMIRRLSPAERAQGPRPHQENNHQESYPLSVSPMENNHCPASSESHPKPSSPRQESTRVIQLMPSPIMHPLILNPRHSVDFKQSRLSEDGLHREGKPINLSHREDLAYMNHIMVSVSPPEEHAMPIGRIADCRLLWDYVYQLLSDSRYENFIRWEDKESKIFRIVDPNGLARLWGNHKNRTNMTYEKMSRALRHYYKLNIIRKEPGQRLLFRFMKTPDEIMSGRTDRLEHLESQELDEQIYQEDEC
# Summary of the method: as §1
sequence,measurement,setting,value
CCTGAT,binding signal,[1],"1.32 fold enrichment (6-mer frequency, TF over GST control)"
same,binding signal,[2],"1.49 fold enrichment (6-mer frequency, TF over GST control)"
same,binding signal,[3],"1.32 fold enrichment (6-mer frequency, TF over GST control)"
same,binding signal,[4],"1.42 fold enrichment (6-mer frequency, TF over GST control)"
same,binding signal,[5],"1.59 fold enrichment (6-mer frequency, TF over GST control)"
same,binding signal,[6],"1.5 fold enrichment (6-mer frequency, TF over GST control)"
same,binding signal,[7],"1.55 fold enrichment (6-mer frequency, TF over GST control)"
same,binding signal,[8],"1.34 fold enrichment (6-mer frequency, TF over GST control)"
same,binding signal,[9],"1.44 fold enrichment (6-mer frequency, TF over GST control)"
same,binding signal,[10],"1.46 fold enrichment (6-mer frequency, TF over GST control)"
same,binding signal,[11],"1.5 fold enrichment (6-mer frequency, TF over GST control)"
same,binding signal,[12],"1.36 fold enrichment (6-mer frequency, TF over GST control)"
same,binding signal,[13],"1.46 fold enrichment (6-mer frequency, TF over GST control)"
same,binding signal,[14],"1.59 fold enrichment (6-mer frequency, TF over GST control)"
same,binding signal,[15],"1.29 fold enrichment (6-mer frequency, TF over GST control)"
same,binding signal,[16],"1.64 fold enrichment (6-mer frequency, TF over GST control)"
same,binding signal,[17],"1.43 fold enrichment (6-mer frequency, TF over GST control)"
same,binding signal,[18],"1.41 fold enrichment (6-mer frequency, TF over GST control)"
